# From PubChem BioAssay (Tox21)
# Records with an inconclusive call do not appear. Entries that show only a call come without a potency. A number with no mark means an inactive call. Active and inactive are the calls of the source. Calls follow the shape of the dose curve; as a rule, active = well fitted cell-killing curve with a large enough effect in the repeat runs; inconclusive = weak or mixed curves, or effect the other way; inactive = no such curve, though single readings can be large or run the other way.
# Experiment: qHTS assay to identify small molecule antagonists of the thyroid receptor (TR) signaling pathway - cell viability counter screen (AID 743064); also: nearly all actives have a fitted effect of over 50% in size
# Conditions: GH3.TRE-Luc viability, CellTiter-Fluor, 24 h; series mostly up to 70.3 µM
# From the text: National Center for Advancing Translational Sciences [NCATS]
# NIH Chemical Genomics Center [NCGC]
# U.S. Environmental Protection Agency [EPA]
# National Institutes of Environmental Health Sciences [NIEHS]
# National Toxicology Program [NTP]
# U.S. Food and Drug Administration [FDA]
# Thyroid receptor (TR), a nuclear hormone receptor, plays an important role in development, proliferation, differentiation, metabolism, brain function, and cardiovascular system. […] To profile the Tox21 10K compound library in TR signaling, a cell-based GH3-TRE-Luc assay (GH3.TRE-Luc cell line, developed by the laboratory of Dr. Albertinka J. Murk, Wageningen University) was used to measure the inhibition of TR. GH3 (rat pituitary tumor) cells stably expressing a TR activity sensor consisting of two TR response elements and a luciferase reporter gene. The cytotoxicity of the Tox21 compound library against the GH3.TRE-Luc cell line was tested in parallel by measuring the cell viability using CellTiter-Fluor assay (Promega, Madison, WI) in the same wells.
# Tox21 Assay Protocol Summary:
# GH3.TRE-Luc cells were dispensed at 1500 cells/4 uL/well into 1536-well white solid bottom plates using a Multidrop Combi dispenser (Thermo Fisher Scientific Inc., Waltham, MA). After the assay plates were incubated at 37 C for 4 hours, 23 nL of library compound or DMSO controls was transferred to the assay plates by a pintool station (Kalypsys, San Diego, CA), followed by addition of 1 ul of T3 (1 nM, final concentration in the wells) to stimulate TR transactivation. The assay plates were incubated at 37 C for 23.5 h, and then 1 uL of CellTiter-Fluor reagent (Promega, Madision, WI) of measuring cytotoxicity was added to each well using a Bioraptr Flying Reagent Dispenser (FRD) workstation (Beckman Coulter, Indianapolis, IN, USA). The plates were incubated at 37C and 5% CO2 for additional 30 min, and fluorescence intensity was measured by a ViewLux plate reader (PerkinElmer, Shelton, CT).
SMILES,Potency,"activity change, negative = cytotoxic"
CC1=C(O)C(=O)CO1,inactive,
O=CN1CCCCC1,inactive,
COc1cnc(NS(=O)(=O)c2ccc(N)cc2)nc1,inactive,
CN(C)CCCN(C)C,,20.5% [at 8.44 µM]
O=S(=O)(O)CC(O)CCl (stereo not given),inactive,
C=CC(=O)OCC[N+](C)(C)C,inactive,
CCc1ccc(CC)cc1,inactive,
Cc1nc2ccc(Cl)cc2[nH]1,inactive,
C=CCn1cc[n+](C)c1,inactive,
O=C(CCBr)N1CCN(C(=O)CCBr)CC1,inactive,
CCCCc1ccc(Cl)cc1,inactive,
NCC1CCC(C(=O)Oc2ccc(CCC(=O)O)cc2)CC1 (stereo not given),inactive,
CCOC(=O)CC,inactive,
N=C(N)S(=O)O,inactive,
CC(C)(C)C(=O)CCc1ccc(Cl)cc1,inactive,
C=CCON/C(CCC)=C1\C(=O)CC(C)(C)C(C(=O)OC)=C1O,inactive,
CC(C)c1cc(C(C)C)cc(C(C)C)c1,inactive,
Cc1cc(C)c(C)c(C)c1,inactive,
Nc1cc(S(=O)(=O)O)ccc1O,inactive,
COCCCOc1cc(C[C@@H](C[C@H](N)[C@@H](O)C[C@H](C(=O)NCC(C)(C)C(N)=O)C(C)C)C(C)C)ccc1OC,inactive,

SMILES,Potency,"activity change, negative = cytotoxic"
CC(C)(C)c1ccc(N)cc1,inactive,
NNC(=O)OCc1ccccc1,inactive,
CCOCCOCCOC(C)=O,inactive,
C[Si](C)(C)O[Si](O)(O)O,inactive,
CC(=O)Nc1ccc(S(=O)(=O)Nc2cc(C)on2)cc1,inactive,
Cc1ccc(N)nc1,inactive,
N#Cc1ccccc1C#N,inactive,
Cc1ccc(NC(N)=O)cc1,inactive,
CC(C)(C)NCC(O)COc1cccc2c1CCC(=O)N2 (stereo not given),inactive,
C[C@@H](CN1CC(=O)NC(=O)C1)N1CC(=O)NC(=O)C1,inactive,
O=C(O)Cc1c(Cl)ccc(Cl)c1Cl,inactive,
Cc1nnc(C(=O)NC(C)(C)c2nc(C(=O)NCc3ccc(F)cc3)c(O)c(=O)n2C)o1,inactive,
C=CCN(CC=C)CC=C,inactive,
C=COCCCCO,inactive,
COc1cc(OC)cc(OC)c1,inactive,
CC(=O)OC/C=C(/C)CCC=C(C)C,inactive,
CC(O)CCCCn1c(=O)c2c(ncn2C)n(C)c1=O (stereo not given),inactive,
Cc1ccc(OC(=O)CC(C)C)cc1,inactive,
Cc1cc(C)c(N)c(Cl)c1,inactive,
Cc1ccc(O)c(C(=O)c2ccccc2)c1,inactive,
